# Source: PubChem BioAssay AID1030 (National Center for Advancing Translational Sciences (NCATS), 2008)
# About 16,000 (7.3%) of roughly 220,000 compounds were called active. Inconclusive results (about 25%) are left out. The entries come from a sample that favours actives as a whole. Entries that show only a call come without a potency. Unmarked numbers belong to inactive results. Calls follow the shape of the dose curve; as a rule, active = well fitted inhibition curve with a large enough effect (not every such curve was filed as active); inconclusive = small, poorly fitted or top-dose-only effect, or another doubt; inactive = no such curve, though single readings can be large or run the other way.
# Molecular target: Aldehyde dehydrogenase 1A1 (Homo sapiens) (UniProt P00352)
# Assay: qHTS Assay for Inhibitors of Aldehyde Dehydrogenase 1 (ALDH1A1)
# Conditions: Purified ALDH1A1, NADH fluorescence, propionaldehyde substrate; series mostly up to 75.3 µM
# Potency is read from the fitted curve at half-maximal effect.
# Sequence of Aldehyde dehydrogenase 1A1 (Homo sapiens) (P00352 whole entry, looked up): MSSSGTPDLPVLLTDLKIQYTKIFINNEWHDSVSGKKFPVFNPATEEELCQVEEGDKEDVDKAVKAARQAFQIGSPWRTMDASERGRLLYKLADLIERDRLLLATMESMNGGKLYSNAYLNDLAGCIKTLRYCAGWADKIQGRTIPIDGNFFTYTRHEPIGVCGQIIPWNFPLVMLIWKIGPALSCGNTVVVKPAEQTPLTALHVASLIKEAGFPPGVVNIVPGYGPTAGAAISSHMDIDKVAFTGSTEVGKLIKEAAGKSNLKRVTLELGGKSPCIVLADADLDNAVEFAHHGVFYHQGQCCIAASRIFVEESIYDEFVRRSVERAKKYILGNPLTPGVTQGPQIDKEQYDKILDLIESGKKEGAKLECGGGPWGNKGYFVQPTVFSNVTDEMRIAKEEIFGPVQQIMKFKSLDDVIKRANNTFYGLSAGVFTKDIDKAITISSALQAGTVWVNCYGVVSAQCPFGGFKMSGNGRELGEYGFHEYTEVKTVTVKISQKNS
SMILES,Potency,"activity, negative = inhibition"
Fc1cccc2ncnc(OCc3ccccc3)c12,inactive,–
C[C@@]12CCC(=O)C=C1CC[C@H]1C2[C@@H](O)C[C@]2(C)[C@@H]1CC[C@@]2(O)C(=O)COC(=O)C1CCCC1 (some centres undefined),–,-0.294% [at 13.5 µM]
O=[N+]([O-])c1cccc(/C([O-])=C(/C(=S)Nc2ccccc2F)[n+]2ccccc2)c1,22.4 µM (active),–
CSc1nc(O)c(Cc2ccccc2)c(=O)[nH]1,inactive,–
Cc1ccc(/C=N/NC(=O)CSc2ccccn2)o1,7.94 µM (active),–
O=C(CSc1nnnn1C1CCCC1)Nc1ccc2c(c1)OCCO2,6.31 µM (active),–
CCN(CC(=O)Nc1ccc(Cl)c(S(=O)(=O)N(C)C)c1)Cc1nc2ccccc2c(=O)[nH]1,25.1 µM (active),–
COc1ccc(C2CC(c3cccs3)Nc3nnnn32)cc1 (centres undefined),inactive,–
CCSc1nc(C)nc2c1oc1ccccc12,inactive,–
O=C(CN1CCN(Cc2ccc(F)cc2Cl)C1=O)NCc1cccs1,inactive,–
CCCc1nc(NCc2ccc3c(c2)OCO3)c2nnn(Cc3ccccc3Cl)c2n1,inactive,–
Cc1ccsc1C1C(C#N)=C(N)OC2=C1C(=O)CC(C)C2 (centres undefined),inactive,–
OC(COc1cccc(OCC(O)CN2CCCC2)c1)CN1CCCC1 (centres undefined),inactive,–
COc1cc2c(cc1/C=C1/NC(=O)N(c3ccccc3)C1=O)OCO2,3.98 µM (active),–
O=C(COc1ccc(Cl)cc1)NCc1nnc(SCC(=O)NCC2CCCO2)o1 (centres undefined),inactive,–
O=C(C1=C[C@H](c2coc3ccccc3c2=O)C[C@H](OCc2ccc(CO)cc2)O1)N1CCOCC1,inactive,–
C=CCC(C(=O)c1ccccc1)[N+](C)(C)CC=C (centres undefined),inactive,–
Fc1ccc(Cn2nnnc2C(c2cccs2)N2CCCCCC2)cc1 (centres undefined),7.94 µM (active),–
C/C(=N\NC(=O)c1ccccc1C)c1ccc(N2CCOCC2)cc1,inactive,–
COC(=O)c1ccc(NC(=O)CSc2nnc(-c3ccncc3)n2C)cc1,inactive,–
COc1ccccc1-n1c(=S)[nH]c2c(sc(=S)n2-c2ccc(C)cc2C)c1=O,8.91 µM (active),–
O=C(O)c1cccc(NC(=O)c2cc(-c3cccc(Cl)c3)nc3ccccc23)c1,inactive,–

SMILES,Potency,"activity, negative = inhibition"
O=C(N/N=C/c1ccc([N+](=O)[O-])cc1)c1c[nH]c2ccccc12,inactive,–
CCC(C)(C)NC(=O)C(c1cccc(OC)c1OC)N(CC(C)C)C(=O)CCC(=O)Nc1cc(C)on1 (centres undefined),inactive,–
O=C(CSc1cccc[n+]1[O-])c1ccc(Cl)cc1,inactive,–
O=C(N/C(=C\c1ccc(F)cc1)C(=O)N1CCCCCC1)c1ccccc1,inactive,–
Cc1cc(NC(=O)CSc2nccn2-c2ccc([N+](=O)[O-])cc2)no1,inactive,–
NC(=O)c1ccc(N2CCOCC2)nc1,inactive,–
c1ccc(Nc2n[nH]nc2-c2ccccc2)cc1,inactive,–
CCOc1cc(NC(=O)c2ccccn2)c(OCC)cc1NC(=O)c1ccc(OC)cc1,inactive,–
CC(C)(C)OC(=O)NCCCC1=CC2=CC(=O)C(C)(OC(=O)c3ccco3)C(=O)C2=CO1 (centres undefined),inactive,–
Cn1c(=O)c2c(ncn2CC(=O)N/N=C/c2cn[nH]c2-c2ccc(F)cc2)n(C)c1=O,inactive,–
O=C(CC(NC(=O)c1ccccc1)c1ccccc1)Nc1ccc(F)c(F)c1 (centres undefined),inactive,–
COc1ccc(C)cc1NC(=O)Nc1ccccc1SC,inactive,–
O=C(CCc1n[nH]c(=O)[nH]c1=O)N/N=C/c1ccc(Br)o1,inactive,–
CCCCC(=O)Nc1ccc2c(c1)OCCO2,inactive,–
COc1ccc(C(=O)Oc2cc(/C=N/NS(=O)(=O)c3ccc(C)cc3)ccc2OC)cc1,inactive,–
CCC(=O)NC(=S)Nc1ccc(NC(=O)c2ccco2)c(Cl)c1,3.55 µM (active),–
CC(C)CCN1CCN(C/C=C/c2ccco2)CC1CCO (centres undefined),28.2 µM (active),–
O=C(COc1ccc(S(=O)(=O)N2CCCCC2)cc1)NCc1ccccn1,inactive,–
N#Cc1c(-c2ccc(F)cc2)nc(-c2ccccc2)[nH]c1=O,inactive,–
COc1cc(/C=N\NC(=O)C2C(=O)NCC2c2ccccc2)cc(OC)c1O (centres undefined),inactive,–
COc1cccc(NC(=O)CN(C)CC(=O)Nc2ccc3c(c2)CCC3)c1,inactive,–
O=C(CC1CCCCC1)NCc1ccco1,inactive,–

SMILES,Potency,"activity, negative = inhibition"
CCCCC(O)(CCCC)C(=O)NN(C(=O)CCl)c1ccccc1,3.98 µM (active),–
O=C(COc1ccc(NC(=O)c2ccccc2[N+](=O)[O-])cc1)c1ccc(F)cc1,inactive,–
CC(C)Cn1c(CN(Cc2ccccc2)Cc2ccccc2)nc2c1c(=O)n(C)c(=O)n2C,inactive,–
O=C(NCC1CCCO1)C1CCN(C2CCN(C(=O)C3CCCCC3)CC2)CC1 (centres undefined),inactive,–
CCOc1ccc(C(=O)Nc2cccc(-c3ccc4nncn4n3)c2)cc1,inactive,–
COc1ccc(NC(=S)NCCN2CCC(C)CC2)cc1,inactive,–
Nc1ccc(Oc2ccc(Cl)cc2)cc1,inactive,–
CCn1c(CSc2ncccn2)nnc1SCC(=O)N1c2ccccc2CC1C (centres undefined),25.1 µM (active),–
CCOC(=O)c1c(-c2ccc(C)cc2C)csc1NC(=O)CSc1nnnn1C,inactive,–
CC1COc2ccccc2N1S(=O)(=O)c1ccccc1 (centres undefined),inactive,–
COc1cc(NC(=O)CN(C)S(=O)(=O)c2ccc3nc(C)sc3c2)cc(OC)c1,inactive,–
Cc1ccc(NC(=O)N2CCSc3ccccc32)cc1,inactive,–
Cc1sc2nc(CSCC(=O)Nc3c(Cl)cccc3Cl)[nH]c(=O)c2c1C,inactive,–
COc1ccc(CC(N)C(=O)NC2C(O)[C@H](n3cnc4c(N(C)C)ncnc43)O[C@@H]2CO)cc1 (some centres undefined),inactive,–
Cc1ccc(S(=O)(=O)Nc2nc(N)n(-c3ccccc3)n2)cc1,inactive,–
CCc1ccc(N2CC(O)=C(c3nc4ccccc4c(=O)[nH]3)C2=N)cc1,inactive,–
CN(Cc1ccc2nsnc2c1)Cc1nc(Cc2cccc(F)c2)no1,inactive,–
CNCC(O)CN1CCN(c2ccccc2OC)CC1 (centres undefined),inactive,–
COc1cccc(OC)c1C(=O)Nc1nnc(C(C)C)s1,7.08 µM (active),–
O=C(CCc1ccccc1)Nc1ncc([N+](=O)[O-])s1,inactive,–
